Test results reported in PubChem BioAssay (NCATS).
Records with an inconclusive call do not appear. Entries that show only a call come without a potency. Activity calls are given as the source filed them. The call rests on the fitted dose curve; in most records, active means well fitted cell-killing curve with a large enough effect; inconclusive means small, poorly fitted or top-dose-only effect; inactive means flat fitted curve, though single readings scatter.

Experiment: Cell Viability - LYMP2-022 (AID 987); further: nearly all actives have a fitted effect of over 55% in size
Settings: LYMP2-022 lymphoblastoid cell viability; series mostly up to 92.2 µM
Description: NIH Chemical Genomics Center [NCGC]
NIH Molecular Libraries Screening Centers Network [MLSCN]
National Institutes of Environmental Health Sciences [NIEHS]
National Toxicology Program [NTP]
We have developed a 1536-well cell-based assay for quantitative high throughput screening (qHTS) against a number of cell lines to determine in vitro cytotoxicity of small molecules. This particular assay uses a human lymphoblastoid cell line (LYMP2-022) purchased from Coriell Institute for Medical Research.
NCGC Assay Protocol Summary:
The CellTiter-Glo luminescent cell viability assay (Promega) is a homogeneous method to measure the number of viable cells in culture. The end point readout of this assay is based on quantitation of intracellular ATP, an indicator of metabolic activity, using the luciferase reaction. Luciferase catalyzes the oxidation of beetle Luciferin to oxyluciferin and light in the presence of ATP. The luminescent signal is proportional to amount of ATP present.
Using the CellTiter-Glo luminescent cell viability assay, the amount of cellular ATP was measured in the lymphoblastoid cell line with complete culture medium following compound treatment for 24 hours. The assay was performed in opaque white Kalypsys 1536-well plates. In the screen, tetraoctylammonium bromide was used as positive control. Library compounds were measured for their ability to cause acute toxicity in the cell line, as reflected by a decrease in intracellular ATP levels, in a concentration-dependent manner. […] AC50 values were determined from concentration-response data modeled with the standard Hill equation.
qHTS protocol for CellTiter Glo lymphoblastoid cellular assay
[Step] [Parameter] [Value] [Description]
1. Reagent; 5 uL; 2500 lymphoblastoid cells/well
2. Time; 5 hr; 37 C incubation
4. Controls; 23 nL; Tetraoctylammonium bromide 6.4pM to 92 uM
5. Time; 24 hr; 37 C incubation
6. Reagent; 5 uL; CellTiter Glo reagent
7. Time; 30 min; Room Temperature
8. Detection; Luminescence; Viewlux plate reader
Keywords: cell viability, cytotoxicity, lymphoblastoid cell line, luminescence, NTPHTS, NTPHTS_NCGC, NIEHS, DSSTox, MLSMR, MLSCN, NIH Roadmap, qHTS, NCGC
Potency means the concentration at half of the fitted maximal effect.

| SMILES | Potency |
| --- | --- |
| CC(=O)c1ccc(S(=O)(=O)NC(=O)NC2CCCCC2)cc1 | inactive |
| CCCCC1C(=O)N(c2ccccc2)N(c2ccccc2)C1=O | inactive |
| O=c1c(O)c(-c2ccc(O)cc2)oc2cc(O)cc(O)c12 | inactive |
| CC/C(=C(\c1ccccc1)c1ccc(OCCN(C)C)cc1)c1ccccc1 | 39.8 µM (active) |
| O=c1c(-c2ccc(O)cc2)coc2cc(O)ccc12 | inactive |
| O=C(O)c1cc(O)c2c(c1)C(=O)c1cccc(O)c1C2=O | inactive |
| O=c1[nH]cnc2c1ncn2[C@H]1CC[C@@H](CO)O1 | inactive |
| CN(C)CCC(c1ccccc1)c1ccccn1 (centres undefined) | inactive |
| CC1=C(/C=C/C(C)=C/C=C/C(C)=C/C(=O)Nc2ccc(O)cc2)C(C)(C)CCC1 | 39.8 µM (active) |
| O=C(O)Cc1cccc2ccccc12 | inactive |
| CC(=O)O[C@]1(C(C)=O)CC[C@H]2[C@@H]3C=C(Cl)C4=CC(=O)[C@@H]5C[C@@H]5[C@]4(C)[C@H]3CC[C@@]21C | inactive |
| CCCNC(=O)NS(=O)(=O)c1ccc(Cl)cc1 | inactive |
| O=C1NC(=O)C(c2ccccc2)(c2ccccc2)N1 | inactive |
| CCn1cc(C(=O)O)c(=O)c2ccc(C)nc21 | inactive |
